Assay outcomes as filed in PubChem BioAssay.
A selection: hits, their analogues and other compounds. The true share with any hit is near 7.5%.
FLuc counter: firefly luciferase modulation, counter-screen for miR-21 project. Potency, µM (doses to about 57.5 µM), without a hit: at the top dose activity change, negative = inhibition, actives largely listed as inhibitors. 6.9% of 360,000 active. AID 588342. purified FLuc, Km substrates, luminescence inhibition. P08659;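 note: plate controls were vehicle for no effect and reference inhibitor for full effect; nearly all actives have a fitted effect of over 55% in size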
Target sequence (P08659 whole entry, looked up): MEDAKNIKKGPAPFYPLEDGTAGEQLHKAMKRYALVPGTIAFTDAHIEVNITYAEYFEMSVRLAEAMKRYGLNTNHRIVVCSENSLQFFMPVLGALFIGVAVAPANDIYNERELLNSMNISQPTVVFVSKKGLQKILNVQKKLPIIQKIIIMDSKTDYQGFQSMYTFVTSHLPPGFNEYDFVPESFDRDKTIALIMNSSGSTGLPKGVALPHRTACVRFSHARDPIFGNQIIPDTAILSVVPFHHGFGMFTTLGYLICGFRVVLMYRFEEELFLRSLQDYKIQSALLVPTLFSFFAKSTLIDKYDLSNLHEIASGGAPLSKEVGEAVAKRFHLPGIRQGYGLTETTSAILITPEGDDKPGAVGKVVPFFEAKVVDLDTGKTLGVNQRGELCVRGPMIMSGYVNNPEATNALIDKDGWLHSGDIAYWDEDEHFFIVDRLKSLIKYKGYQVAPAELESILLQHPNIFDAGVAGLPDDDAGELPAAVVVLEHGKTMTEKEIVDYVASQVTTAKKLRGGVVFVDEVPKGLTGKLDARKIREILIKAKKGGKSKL
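Purified P. pyralis luciferase (10nM final) with 10uM D-luciferin and 10uM ATP (Km levels) in 50mM Tris acetate pH 7.5, 10mM Mg acetate, 0.01% Tween-20, 0.05% BSA; qHTS 6-point titration, ~60 µM downward; luminescence read.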
ELG1 genotox: genotoxicity induction in ELG1-luciferase HEK293T cells | HEK293T ELG1-luciferase reporter, luminescence, 16 h | Potency, µM (series often up to 46 µM), without a hit: at the highest dose activity change, positive = activation, most hits filed as activators | 1.3% of 330,000 active | AID 504466; note: % of control where 0% means no effect; nearly all actives have a fitted effect of over 60% in size
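Cells (2,000/well) expressing the ELG1-luciferase fusion are dosed by pin tool and kept 16 hr at 37 °C, 5% CO2. Signal comes from ONE-Glo luciferase reagent after 30 min at room temperature.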
Rab9 prom act: activates the Rab9 promoter; Huh7 Rab9 promoter-luciferase reporter, luminescence, 24 h; Potency, µM (series often up to 9.22 µM), inactives show at the top dose activation, negative = inhibition, most hits filed as activators; 2.8% of 320,000 active; note: % of control where 0% means no effect; nearly all actives have a fitted effect of over 60% in size
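Luminescence from Amplite-detected luciferase (10 minutes, ambient) reports Rab9 promoter activation. Before that, stable Rab9-luciferase Huh7 cells (1500/well, reduced-serum OP-MEM I plus 10% FBS) were exposed to compound for 24 hours at 37C.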
SMN2 splice enh: increases expression of the SMN2 splice variant; HEK293 SMN2-luciferase splicing reporter, luminescence, 30-36 h; Potency, µM (highest dose often 46.1 µM), without a hit: at the top dose activity change, positive = activation, actives largely listed as activators; 2.8% of 210,000 active; AID 1458; note: % of control where 0% means no effect; nearly all actives have a fitted effect of over 55% in size
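HEK293 cells carry an SMN2 minigene-luciferase reporter in which exon 7 inclusion puts luciferase in frame. Cells were seeded at 2000 cells/well, attached for 10-12 hours, then exposed to compounds for 30-36 hours at 37C before ONE-Glo luminescence.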
NPC1 prom act: NPC1 promoter activation. Huh7 NPC1 promoter luciferase reporter, 24 h. Potency, µM (highest dose often 9.22 µM), without a hit: at the highest dose activation, hits mostly activators. 2.4% of 320,000 active; note: % of control where 0% means no effect; nearly all actives have a fitted effect of over 60% in size
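Luminescence from an NPC1 promoter-driven luciferase reporter in stably transfected Huh7 cells was measured after 24 h compound treatment at 37 °C, followed by 10 min ambient incubation with luciferase detection reagent.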
Luc counter: blocks Kinase-Glo luciferase, a counter-screen artifact. Kinase-Glo luciferase, ATP luminescence, 8 min. Potency, µM (doses to about 38.3 µM), inactives show at the highest dose activity change, negative = inhibition, usual class: inhibitors. 0.28% of 200,000 active; note: % is set by controls: 0 for no effect and ±100 for the full control effect; nearly all actives have a fitted effect of over 60% in size
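Substrate mix (final 50 mM imidazole pH 7.2, 50 mM KCl, 7 mM MgCl2, 10 uM ATP, 0.01% Tween 20, 0.05% BSA) plus pin-tool compound, then Kinase-Glo detection mix; 8 min ambient, luminescence read.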
The depositor's hits bear a star; ? = inconclusive; nt = no result shown; [ ] = dose if it differs, or a comment. Calls come from the whole dose curve; as a rule, active = well fitted curve in the direction sought with a large enough effect; inconclusive = small, poorly fitted or top-dose-only effect, or another doubt; inactive = no such curve, though single readings can be large; an effect the other way counts as inactive or inconclusive. Potency is the fitted concentration of half-maximal effect.

SMILES	FLuc counter	ELG1 genotox	Rab9 prom act	SMN2 splice enh	NPC1 prom act	Luc counter
O=C(Nc1ccc(-c2nnc3n2CCCCC3)cc1)c1ccco1	0%	2%	2%	8%	-2%	0%
O=C(Nn1cnnc1)c1cc2c(s1)CCCC2	21µM*	4%	2%	7%	7%	-1%
COc1ccc(/C=C/c2ccc3ccccc3[n+]2C)cc1OC	17µM*	?	-11%	nt	-4%	nt
O=C(N/N=C/c1ccccc1OCc1ccccc1)c1cccnc1	11µM*	-2%	0%	14%	-1%	-2%
Cc1ccccc1C(=O)NNS(=O)(=O)c1cccc([N+](=O)[O-])c1	-6%	0%	-1%	nt	1%	nt
CCOC(=O)c1sc(Nc2ccccc2Cl)nc1C	15µM*	?	?	nt	?	nt
O=C(NNc1nc2ccccc2s1)Nc1ccc(F)cc1	?	?	3.2µM*	nt	4µM*	nt
COc1cccc(C(=O)/C=C/Nc2ccc(S(=O)(=O)Nc3cccc(C(C)=O)c3)cc2)c1	-1%	-18%	-4%	-45%	-9%	4%
Oc1[nH]c2ccccc2c1N=Nc1ccccc1	6µM*	?	?	nt	4%	nt
Cc1ccc(-c2cc(C(=O)NCC(c3ccccc3)N(C)C)c3ccccc3n2)o1 (stereo not given)	nt	2%	nt	nt	nt	nt
O=[N+]([O-])c1ccc(CSc2nc3ccccc3[nH]2)cc1	6µM*	?	2.2µM*	16µM*	4µM*	-6%
CCOC(=O)CSc1nc(-c2ccccc2)ns1	15µM*	1%	2%	9%	-3%	0%
On1c(-c2ccccc2)nc2ccccc21	?	5%	-5%	nt	-5%	nt
Cc1ccc(CSc2ncnc3c2cnn3-c2ccccc2)cc1	-20%	4%	7%	-22%	2%	-3%
CCCN1C(=O)/C(=C/c2ccc(C)s2)NC1=S	27µM*	-6%	-7%	-4%	-2%	0%
C[C@@H](NC(=O)[C@@H]1Cc2ccccc2CN1C(=O)OC(C)(C)C)C(=O)NC1CCCCC1	0%	0%	-1%	nt	-15%	nt
O=C(Nc1ccccc1N1CCCC1)C1CCN(C(=O)c2ccc(F)cc2)CC1	2%	-1%	-4%	nt	-3%	nt
Cc1ccc(C(=O)Nc2cccc(-c3nc4ncccc4o3)c2)cc1	13µM*	-19%	6%	nt	29%	nt
Cc1ccc(C)c(NC(=O)c2cnc3sc(N4CCOCC4)nn3c2=O)c1	-1%	nt	nt	nt	nt	nt
COc1ccc2oc(=O)c(C(=O)Nc3ccccc3C)cc2c1	1.7µM*	?	3.2µM*	nt	3.2µM*	nt
Cc1ccsc1/C=C1\Oc2cc(OCC(=O)c3ccccc3)ccc2C1=O	2.7µM*	7%	1%	-7%	10%	-8%
COC1=C(OC)C(=O)c2ccccc2C1=O	nt	nt	-42%[46.1 µM]	-96%	-24%[46.1 µM]	-5%
CC1(C)CC(=O)c2c(O)cc(OCc3ccc(Br)cc3)cc2O1	3µM*	2.6µM*	2.8µM*	?	2.5µM*	16%
C/C(=N/NC(=O)c1ccc2c(c1)OCO2)c1cccc([N+](=O)[O-])c1	6µM*	8.2µM*	2.2µM*	nt	2µM*	nt
O=C(Nc1nncs1)c1cc2c(s1)CCC2	6.7µM*	?	2.8µM*	?	?	-4%
SMILES	FLuc counter	ELG1 genotox	Rab9 prom act	SMN2 splice enh	NPC1 prom act	Luc counter
Cc1ccc(C)c(C(=O)COC(=O)CCCC(=O)Nc2cc(C(F)(F)F)ccc2Cl)c1	4.8µM*	-1%	0%	-10%	-2%	-1%
CC(C)(C)c1csc(NC(=O)Cc2cccs2)n1	15µM*	6%	16%	-25%	0%	0%
Cc1cccc(C)c1OCc1cc(C(=O)NC2CCC2)no1	?	9%	11%	nt	16%	nt
COC(=O)C1=C(C)NC2=C(C(=O)c3ccccc32)C1c1cccc(OC)c1 (stereo not given)	-3%	4%	14%	nt	-1%	nt
Cc1onc(-c2ccccc2)c1C(=O)Nc1nnc(CC(C)(C)C)s1	-5%	9%	3%	nt	0%	nt
COCCN(C(=O)Cc1cccs1)c1nnc(-c2cccnc2)s1	-1%	1%	16%	-19%	-4%	-2%
COc1ccc(-n2nc(C(=O)NCC(=O)N3CC(C)CC(C)C3)c3ccccc3c2=O)c(OC)c1 (stereo not given)	?	0%	-1%	nt	1%	nt
O=C(COC(=O)c1ccc[nH]c1=O)NCC12CC3CC(CC(C3)C1)C2	-2%	8%	26%	nt	10%	nt
Cc1[nH]c(C)c(C(=O)/C=C/c2ccc([N+](=O)[O-])cc2)c1C	?	-9%	16%	nt	1%	nt
COC(=O)c1ccc(N2CCN(C)CC2)c(NC(=O)c2ccc(-c3ccc(Cl)cc3)o2)c1	0%	5%	3%	nt	0%	nt
C[N+](C)(C)CC(=O)N1CCN(c2ccc3ccccc3n2)CC1	1%	0%	-1%	nt	0%	nt
O=C(OCC(=O)N1CCOCC1)c1ccccc1O	24µM*	?	4µM*	nt	?	nt
O=C(Nc1ccc(N2CCN(C(=O)c3ccccc3)CC2)c(Cl)c1)c1ccc(Br)o1	-1%	-7%	-9%	-42%	-4%	-4%
Cc1oc(-c2ccc(C(=O)NCc3ccc(F)cc3)cc2)nc1CS(=O)c1ccccc1 (stereo not given)	5%	nt	nt	nt	nt	nt
COc1ccc(C(=O)NCc2nnc(SCC(=O)Nc3ccccc3)n2-c2ccccc2)cc1	1%	nt	nt	-10%	nt	nt
Clc1ccc(-c2nc(-c3ccccn3)no2)cc1Cl	0.95µM*	?	0.56µM*	2.5µM*	0.32µM*	10µM*
Cc1cc(NCCCN2CCOCC2)n2ncc(-c3ccc(Cl)cc3)c2n1	17µM*	?	?	24%	?	-4%
O=[N+]([O-])c1cccnc1SCc1ccccc1	?	8%	11%	nt	4%	nt
COc1cccc(NC(=O)CN(C)C(=O)c2cc(-c3ccc(C)o3)nc3ccccc23)c1	11µM*	-5%	0%	nt	5%	nt
CCOC(=O)c1sc(Nc2ccc(Br)cc2)nc1C	19µM*	8%	17%	nt	16%	nt
COc1ccc(CCn2c3c(c(=O)[nH]c2=O)C(NC(=O)c2ccccc2OC)(C(F)(F)F)C(=O)N3)cc1OC (stereo not given)	-16%	nt	nt	3%	nt	nt
O=C(CCN1C(=O)C2C3C=CC(C4CC34)C2C1=O)Nc1ccc(Cl)cc1O (stereo not given)	-1%	-15%	7%	nt	2%	nt
CCn1c(=O)cc(SCC(=O)Nc2ccc3c(c2)OCO3)c2ccccc21	-13%	16%	-4%	18%	5%	1%
Cc1cccn2c(=O)c3cc(C(=O)NCc4cccnc4)c(=N)n(CC4CCCO4)c3nc12 (stereo not given)	-3%	-17%	?	nt	1%	nt
